# Results from paper PMC7155171, “Probing the Open Global Health Chemical Diversity Library for Multistage-Active Starting Points for Next-Generation Antimalarials” (ACS Infectious Diseases, 2020).
# Read-outs that look alike come from different tables or passages of the source. Whole data set: some 68,000 compounds, median “% viability” near 1.1, cut for the lowest 2% near 0.96. The entries come from a sample that favours the lowest values as a whole. The numbers are fractions of the control, whatever unit the source prints.
# System: P. falciparum (NF54) stage V gametocytes
# Design: Mature stage V gametocyte viability, MitoTracker Red CMXRos high-content imaging
# Settings: primary screen, n=2, fraction of DMSO control, 72 h, 2 µM, inhibitor
SMILES,% viability (Stg V Gam primary screen: Inhibition % (2uM) (n=2)),% viability
CN(Cc1ccc(F)c(F)c1)C(=O)CCC1=NC(=C2N=CN=N2)NO1 [DDD01062114],–,1.185%
Cc1ccccc1CN(C)C(=O)CCC1=NC(=C2N=CN=N2)NO1 [DDD01062116],–,1.259%
Cc1nsc(N2CCCN(CC(=O)N(C)C3CC3)CC2)n1 [DDD01066804],–,1.153%
CC(NC(=O)CCC1=NC(=C2N=CN=N2)NO1)c1ccc(F)cc1F (stereo not shown) [DDD01068293],–,1.218%
CCCc1nn(C)c(N)c1-c1ccc2c(c1)OCO2 [DDD01074641],–,1.2104%
COc1cccc(Cn2nc(C)c3c(NC(=O)C(C)OC)[nH]nc32)c1 (stereo not shown) [DDD01063202],–,1.059%
CCc1cc(=O)n2nc(C3CCN(C(=O)c4ccncc4)CC3)cc2[nH]1 [DDD01057177],–,1.239%
O=C(CNC(=O)N1CCc2c([nH]c3ccc(Cl)cc23)C1)N1CCOCC1 [DDD01035668],–,1.056%
Cc1cccc(C2N3CCC4(CC3)c3[nH]c5ccccc5c3CCN24)n1 (stereo not shown) [DDD01058402],–,1.009%
CCc1c(C)[nH]c2cc(C3CCN(Cc4ccccc4F)C3)nn2c1=O (stereo not shown) [DDD01270117],–,0.9474%
Cc1[nH]n(C2CCS(=O)(=O)C2)c(=O)c1CCc1ccccc1 (stereo not shown) [DDD01026977],–,1.342%
COCCCC(=O)N1CC(=O)Nc2cc(Br)ccc21 [DDD01075689],–,1.221%
CSc1cccc(NC(=O)Nc2c(O)c3ccccc3oc2=O)c1 [DDD01037688],–,1.182%
CCC(=O)Nc1[nH]nc2c1c(C)nn2Cc1cccc(OC)c1 [DDD01063148],–,1.182%
CCc1c(C)nn2c(=O)cc(C3CCN(C(=O)c4cnn(C)c4)C3)[nH]c12 (stereo not shown) [DDD01056908],–,1.149%
Cc1ncc(CN2CCc3c([nH]c4cc(C5CC5)nn4c3=O)C2)n1C [DDD01058398],–,1.038%
COc1cccc(C2=NN=CC2=C2NC(CN3CCCC3)=NO2)c1 [DDD01247208],–,1.119%
Cc1nnsc1C(=O)N1CCCCC1c1cc2[nH]c(C)c(C)c(=O)n2n1 (stereo not shown) [DDD01059036],–,1.123%
CCc1c(C)nn2c(=O)cc(C3CCN(C(=O)c4ccccn4)C3)[nH]c12 (stereo not shown) [DDD01056906],–,1.115%
Fc1cccc(C2=NN=CC2=C2NC(CN3CCOCC3)=NO2)c1 [DDD01244908],–,1.1236%

SMILES,% viability (Stg V Gam primary screen: Inhibition % (2uM) (n=2)),% viability
Cn1cc(C(=O)N2CCCC(c3cc(=O)n(C)[nH]3)C2)cn1 (stereo not shown) [DDD01060486],–,1.105%
CCc1nc(CN(C)C2CCN(CCn3cc(C#N)cn3)C2)no1 (stereo not shown) [DDD01304196],–,1.045%
COc1cc(F)ccc1-c1nc2c(C3CC3)[nH]n(C)c-2n1 [DDD01248843],–,1.111%
Cn1nc(C2CCC2)c(-c2ccc3c(c2)OCO3)c1N [DDD01074643],–,1.107%
CCc1c(C)[nH]c2cc(C3CCN(Cc4ccc(F)cc4)C3)nn2c1=O (stereo not shown) [DDD01060568],–,1.103%
COc1cc(OC)c(-c2nc3c(C4CC4)[nH]n(C)c-3n2)cc1OC [DDD01244474],–,0.9472%
CCC(CO)N(Cc1cccnc1)C(=O)c1ccc(C(F)(F)F)nc1O (stereo not shown) [DDD01253913],–,1.193%
CC(=O)N1CCCN(C(=O)CCOc2ccc(C(C)C)cc2)CC1 [DDD01298039],–,0.9627%
COCC(=O)N1Cc2[nH]c3c(C)c(-c4cccs4)nn3c(=O)c2C1 [DDD01056747],–,0.9901%
CCc1ccc(NC(=O)Nc2c(O)c3ccccc3oc2=O)cc1 [DDD01037337],–,1.219%
COc1cccc(CN(C)CC2=Nc3ccccc3S(=O)(=O)N2)c1 [DDD01073248],1.218%,–
CCc1c(C)[nH]c2cc(C3CCN(Cc4cccnc4)C3)nn2c1=O (stereo not shown) [DDD01060570],–,1.145%
CCc1c(C)[nH]c2cc(C3CCN(CCc4ccccc4)C3)nn2c1=O (stereo not shown) [DDD01060567],–,1.041%
CCn1[nH]cc2nc(-c3cc(OC)c(OC)cc3OC)nc1-2 [DDD01254934],–,1.131%
CCc1nn(C)c(N)c1-c1ccc2c(c1)OCO2 [DDD01074639],–,1.278%
Cc1[nH]n(C2CCS(=O)(=O)C2)c(=O)c1Cc1cccc(Cl)c1 (stereo not shown) [DDD01026994],–,1.159%
CCc1cc(=O)n2nc(C3CCN(C(=O)c4cccnc4)CC3)cc2[nH]1 [DDD01057176],–,1.192%
CCc1c(C)nn2c(=O)cc(C3CCN(C(=O)c4ccn(C)n4)C3)[nH]c12 (stereo not shown) [DDD01056907],–,1.06%
CCc1c(C)nn2c(=O)cc(C3CCN(C(=O)C4CC4)C3)[nH]c12 (stereo not shown) [DDD01057056],–,1.097%
CCc1c(C)[nH]c2cc(C3CCN(Cc4cccc(F)c4)C3)nn2c1=O (stereo not shown) [DDD01060569],–,1.163%
